Screening results as filed in PubChem.
PME-1 primary: blocks human protein phosphatase methylesterase 1. Q9Y570. recombinant PME-1, FP-Rh probe fluorescence polarization. inhibition, % at 5.9 µM. actives 0.53% (n = 320,000). AID 2130;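 active means inhibition above the campaign mean of all compounds plus 3 SD, cut at about 26% in these data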;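 further: competitive labeling of PME-1 active site by serine hydrolase directed probe; 0% = PME-1 with DMSO and 100% = wells lacking PME-1 enzyme; inhibitors block probe labeling so polarization falls and inhibition rises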
Target sequence (Q9Y570 whole entry, looked up): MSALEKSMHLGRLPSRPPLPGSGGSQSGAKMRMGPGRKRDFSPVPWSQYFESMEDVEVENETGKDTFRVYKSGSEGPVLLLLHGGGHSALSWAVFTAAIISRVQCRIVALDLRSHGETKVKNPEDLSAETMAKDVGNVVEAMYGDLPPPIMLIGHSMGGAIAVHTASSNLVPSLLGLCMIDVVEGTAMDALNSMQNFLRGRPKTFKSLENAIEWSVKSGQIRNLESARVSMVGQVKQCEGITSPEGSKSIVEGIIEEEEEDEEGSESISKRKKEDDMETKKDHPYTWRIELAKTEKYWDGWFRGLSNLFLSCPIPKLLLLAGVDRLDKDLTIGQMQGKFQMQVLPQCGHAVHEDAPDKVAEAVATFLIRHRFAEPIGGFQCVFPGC
LYPLA2 inh: LYPLA2 (human) inhibition in PME1 counter-screen; O95372; recombinant LYPLA2, FP-Rh probe fluorescence polarization; inhibition, % at 5.9 µM; actives 0.38% (n = 320,000); AID 2177;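 active means inhibition above the screen-wide mean plus 3 SD, limit set per campaign, cut at about 26% in these data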;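 further: 0% = LYPLA2 with DMSO and 100% = wells lacking LYPLA2 enzyme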
PREPL inhibitor: human PREPL enzyme inhibition. Q4J6C6. recombinant PREPL, fluorescence polarization activity-based probe. inhibition, % at 5.96 µM. actives 0.68% (n = 320,000). AID 2751; in the data active means inhibition above about 43%;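 further: 0% = enzyme with DMSO and 100% = wells lacking enzyme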
Fam108B inh: Fam108B inhibition, counter-screen for RBBP9 inhibitors; recombinant Fam108B, FP-Rh probe fluorescence polarization; inhibition, % at 9.51 µM; actives 0.33% (n = 300,000); AID 1947;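 active means inhibition above the screen mean inhibition plus 3 SD, computed separately per campaign, cut at about 18% in these data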;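 further: inhibitors lower polarization as less probe binds the enzyme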
MEX-5 binding: C. elegans MEX-5 TCR-2 RNA binding activity. Q9XUB2. MEX-5/FITC-TCR2 RNA binding, fluorescence polarization; stronger effect = lower value. actives 0.38% (n = 300,000). activity score (negative = inhibition of binding), % at 10 µM;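 active means inhibition past about -25% in most replicates, and total fluorescence under double the plate's negative control median, limit read from the data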;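 further: 0% = DMSO and -100% = 5 µM competing unlabeled TCR2 RNA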
LYPLA1 counter: counter-screen for PME1 inhibitors: inhibitors of human LYPLA1. recombinant LYPLA1, FP-Rh probe fluorescence polarization. inhibition, % at 5.9 µM. actives 0.16% (n = 320,000);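 active means inhibition above the mean of all tested compounds plus 3 SD, set per campaign, cut at about 14% in these data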;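 further: inhibitors block serine hydrolase probe labeling of LYPLA1 so polarization falls; 0% = enzyme with DMSO and 100% = wells lacking LYPLA1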
Target sequence (O75608 whole entry, looked up): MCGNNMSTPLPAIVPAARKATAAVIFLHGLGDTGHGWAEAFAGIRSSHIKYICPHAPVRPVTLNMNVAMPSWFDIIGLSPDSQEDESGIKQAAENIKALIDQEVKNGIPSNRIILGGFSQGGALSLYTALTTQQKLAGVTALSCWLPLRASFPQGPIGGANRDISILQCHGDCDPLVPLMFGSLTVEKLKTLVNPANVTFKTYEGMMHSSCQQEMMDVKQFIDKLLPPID
LYPLA2 confirm: LYPLA2 (human) inhibition, confirmation counter-screen; shares compounds with LYPLA2 inh; recombinant LYPLA2, FP-Rh probe fluorescence polarization; inhibition, % at 5.9 µM; actives 72% (n = 1,100); AID 2232;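 active means mean inhibition across replicates above the hit cutoff set in the primary screen, cut at about 26% in these data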;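 further: blocked labeling of the enzyme by serine hydrolase FP-Rh probe lowers polarization; 0% = enzyme with DMSO and 100% = wells lacking LYPLA2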
LYPLA2 gel ABPP: LYPLA2 (human) inhibition, late stage results | shares compounds with LYPLA2 inh | rhLYPLA2 in mouse brain proteome, gel ABPP FP-Rh | inhibition, % at 20 µM | actives 30% (n = 150);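 active means inhibition of LYPLA2 enzyme probe labeling above about 50%, limit read from the data; inactive means inhibition below that limit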;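 further: loss of FP-Rh probe labeling of the LYPLA2 gel band measured as band density; 0% = DMSO only control band and 100% = blank gel background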
The depositor's hits bear a star; x = no result shown. Only some compounds are listed: those with a hit (about 1.6% of all), similar ones and a draw of the others.

SMILES	PME-1 primary	LYPLA2 inh	PREPL inhibitor	Fam108B inh	MEX-5 binding	LYPLA1 counter	LYPLA2 confirm	others
COc1cc(NC(=O)CN2C(=O)CSc3ccc(S(=O)(=O)N4CCCC4)cc32)cc(OC)c1	9	28*	0	2	0	5	25
CC1=NN(c2ccccc2)C(=O)C1N=Nc1ccccc1 (stereo not drawn)	0	-2	16	-2	-1	-1	x
Cc1ccc(C(=O)O)cc1-c1ccc(/C=C2\SC(=O)N(CC(=O)Nc3ccccc3)C2=O)o1	-7	27*	3	-3	-19	-4	26*
Cc1cccc(NC(=O)CN2C(=O)S/C(=C\c3cc(C)n(C)c3C)C2=O)c1	-1	57*	13	-5	-1	-6	77*	LYPLA2 gel ABPP=60*
COc1ccc(CC(=O)NC(C)c2nnc(SCc3nc4ccccc4c(=O)[nH]3)n2C)cc1 (stereo not drawn)	3	4	12	-7	0	0	x
CC(=O)N1CCN(C(=O)c2ccc3c(c2)S(=O)(=O)c2ccccc2C3=O)CC1	-3	32*	29	10	2	3	32*
Cc1ccc(C(CNC(=O)C(=O)Nc2ccc3c(c2)OCCO3)N2CCN(C)CC2)cc1 (stereo not drawn)	-3	44*	0	-1	1	-4	0
COCCn1cnc2c1c(=O)n(Cc1c(F)cccc1Cl)c(=O)n2Cc1ccccc1	4	-6	-2	3	2	-3	x
O=C(CC1SC(N2CCCCC2)=NC1=O)Nc1ccc(C(=O)NCCc2ccc(F)cc2)cc1 (stereo not drawn)	5	49*	5	x	x	2	39*
CCN(CC)CCN(C(=O)c1ccc(S(=O)(=O)N(C)C2CCCCC2)cc1)c1nc2c(C)cccc2s1	-9	1	4	-5	2	-6	x
COc1ccc(/C=C/C=N/NC(=O)COc2ccc(OC)cc2)cc1	-3	9	0	-2	2	8	x
COc1ccc(N2CCN(C(=O)CSc3nc4[nH]ncc4c(=O)n3-c3cccc4ccccc34)CC2)cc1	1	34*	0	4	-1	2	30*
O=C(c1ccc(Cn2c(=O)[nH]c3ccccc3c2=O)cc1)N1CCN(c2ccccn2)CC1	5	6	-2	3	3	2	x
O=C(NCc1cccnc1)c1ccc(NC(=O)c2ccc([N+](=O)[O-])cc2)cc1	6	37*	1	-6	2	6	30*
COc1ccc(C(=O)CSc2nnnn2Cc2ccccc2)cc1	-8	-6	-7	-2	-1	0	x
COc1ccc(N2CCN(C(=O)CN(C)S(=O)(=O)c3cccs3)CC2)cc1	-8	29*	5	0	0	4	36*
NC(=S)NNc1ccnc2cc(Cl)ccc12	5	1	15	1	0	-1	x
C#CCOCCOCCOCCNc1nc(N2CCN(C(=O)C(Cc3cc4ccccc4[nH]3)n3cc(C(N)Cc4ccc(O)cc4)nn3)CC2)nc(N2CCN(C(=O)C(CCC(=O)O)n3cc(C(N)C(C)CC)nn3)CC2)n1 (stereo not drawn)	1	0	31	-6	x	1	x
O=C(Nc1ccc(N2CCN(C(=O)c3ccc(Cl)cc3)CC2)cc1)c1ccc2c(c1)OCCO2	7	58*	36	1	x	4	63*	LYPLA2 gel ABPP=24
O=C(Cn1cnc2ccccc2c1=O)c1ccc(OC(F)F)cc1	-6	52*	1	2	-3	0	67*	LYPLA2 gel ABPP=70*
CN(CC(=O)Nc1cccc(F)c1)C(=O)CCNC(=O)c1ccc(Br)cc1	5	-2	-1	0	-3	3	x
CC1=NN(c2ccccc2)C(=O)/C1=C/c1ccc(Cl)cc1	x	x	x	x	0	x	x
COC(=O)c1cc(NC(=O)c2ccccc2)c(=O)oc1C	2	27*	0	-4	-3	-1	2
Nc1c(C(=O)Nc2ccccc2)sc2nc(-c3cccnc3)ccc12	14	-4	16	1	-13	-1	x
CN(CC(=O)Nc1ccc(Cl)cc1)C(=O)C1=COCCO1	-2	-1	13	-4	3	1	x
SMILES	PME-1 primary	LYPLA2 inh	PREPL inhibitor	Fam108B inh	MEX-5 binding	LYPLA1 counter	LYPLA2 confirm	others
O=C(NC(=S)Nc1ccc(Cl)c(C(=O)O)c1)c1ccc(OCc2ccccc2)cc1	4	37*	12	-3	-2	8	33*
CCCC(=O)N/N=C1\CS(=O)(=O)N(C)c2ccsc21	-7	-13	-1	-2	-2	-5	x
O=C(c1ccc(N2CCN(C(=O)c3cccc(F)c3)CC2)cc1)c1cccc(F)c1	5	43*	16	3	0	6	29*
Cc1ccc(S(=O)(=O)Nc2ccc(Br)cc2C(NCC(=O)O)c2ccccc2)cc1 (stereo not drawn)	4	0	13	-2	1	-1	x
O=C1CSC(=Nc2ccc(Cl)cc2)N1Cc1ccco1	4	26*	2	-6	-1	8	28*
C/C(CCC(C)C)=N\NC(=S)Nc1cc(S(=O)(=O)N2CCOCC2)ccc1N1CCOCC1	5	28*	11	4	1	6	62*
CCCCCC1CC(CC(=O)Nc2ccc([N+](=O)[O-])cc2)OC1=O (stereo not drawn)	6	35*	-18	0	1	3	37*
O=C(Cc1n[nH]c(=O)c2ccccc12)OCc1c(Cl)cccc1Cl	-2	-2	-3	-1	5	1	x
CN(c1ccccc1)S(=O)(=O)c1nnc(NC(=O)c2ccco2)s1	-2	-3	-1	1	-2	-2	x
COc1ccc(NC(=O)COC(=O)Cn2cnc3ccccc3c2=O)cc1OC	1	-7	-3	0	1	-1	x
O=C(CN1CCOc2ccccc21)NCc1ccc(Cl)cc1	-4	4	3	2	0	1	x
Brc1cc2c(cc1/C=N/Nc1nc3ccccc3s1)OCO2	4	-1	-13	7	-1	0	x
CCc1nnc(NS(=O)(=O)c2ccc(N/C=C(\C=O)c3nc4cc(Cl)ccc4o3)cc2)s1	6	29*	1	-3	-16	0	43*
COc1ccc(N2CCN(CCCNC(=O)c3cc4sccc4n3C)CC2)cc1	-1	33*	24	1	0	4	32*
COc1ccc(C)cc1NCc1cc(=O)oc2cc(-c3ccccc3)c(O)cc12	-5	-1	5	-4	4	2	x
O=C(O)CSc1c(-c2ccccc2)c2cc(Cl)ccc2[nH]c1=O	0	-1	5	-7	0	-2	x
CN(Cc1ccc(C(F)(F)F)cc1)C(=O)c1ccc(Oc2ccccc2)cc1	0	29*	4	0	2	11	24
